Counter-ions that a name gives are not always drawn.
Assays:
Conditions in all cases: incubation time: 27 h, anaerobic, 37 °C;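 for the amine columns active = adjusted P below 0.05 in both replicates with a change the same way and a mean fold change under 0.8 or over 1.25; inactive = the rest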
[1] = test system: Clostridium sporogenes DSM 1664; assay: growth (OD595) fold change vs plate DMSO controls (fold change (ratio)); higher = more growth
Outline: (§1)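 After 27 h at 37 °C under anaerobic conditions, 96-well cultures in mGAM were shaken and read at 595 nm. The readings were blank-subtracted, corrected for compound background using 20 µM compound solutions in water, and converted to OD with a calibration factor of 5. Growth is defined as the fold change over the median of DMSO controls on each plate. Fold changes above 1.5 were set to NA, and each value is the mean of 2 biological replicates.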

Escherichia coli IAI1 [2] = assay: as above
Outline: as §1

[3] = test system: Klebsiella aerogenes DSM 30053; assay: as above
Outline: as §1

[4] = test system: Ruminococcus gnavus DSM 108212; assay: as above
Outline: as §1

[5] = test system: Klebsiella aerogenes DSM 30053; assay: fold change of Histamine concentration vs plate DMSO controls (fold change (ratio)); higher = more amine produced, active = hit call of the paper (significant change in both replicates, either direction)
Outline: (§2)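 Amines were quantified by LC–triple-quadrupole MS in dynamic MRM mode against external calibration curves, with drift correction within each batch. The samples were whole anaerobic mGAM cultures of four gut bacterial strains, grown for 27 h at 37 °C in 80 µL wells and extracted with cold acetonitrile/methanol with 0.1% formic acid, then centrifuged. Values are reported as fold change over DMSO controls on the same plate. The mean of 2 biological replicates is given.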

[6] = test system: Clostridium sporogenes DSM 1664; assay: fold change of Tryptamine concentration vs plate DMSO controls (fold change (ratio)); higher = more amine produced, active = hit call of the paper (significant change in both replicates, either direction)
Outline: as §2

[7] = test system: Ruminococcus gnavus DSM 108212; assay: as above
Outline: as §2

Escherichia coli IAI1 [8] = assay: fold change of Putrescine concentration vs plate DMSO controls (fold change (ratio)); higher = more amine produced, active = hit call of the paper (significant change in both replicates, either direction)
Outline: as §2

[9] = test system: Klebsiella aerogenes DSM 30053; assay: as above
Outline: as §2

Escherichia coli IAI1 [10] = assay: fold change of Cadaverine concentration vs plate DMSO controls (fold change (ratio)); higher = more amine produced, active = hit call of the paper (significant change in both replicates, either direction)
Outline: as §2

[11] = test system: Klebsiella aerogenes DSM 30053; assay: as above
Outline: as §2

[12] = test system: Ruminococcus gnavus DSM 108212; assay: fold change of 2-Phenylethylamine concentration vs plate DMSO controls (fold change (ratio)); higher = more amine produced, active = hit call of the paper (significant change in both replicates, either direction)
Outline: as §2

SMILES: CC(C)(C)C(=O)OCOC(=O)[C@@H]1N2C(=O)[C@@H](/N=C/N3CCCCCC3)[C@H]2SC1(C)C [Pivmecillinam hydrochloride] (20 µM)
- growth [1]: 0.954
- growth (Escherichia coli IAI1 [2]): 1.01
- growth [3]: 0.909
- growth [4]: 1.2
- fold change of Histamine concentration [5]: 0.597 (active)
- fold change of Tryptamine concentration [6]: 1.01 (inactive)
- fold change of Tryptamine concentration [7]: 1.03 (inactive)
- fold change of Putrescine concentration (Escherichia coli IAI1 [8]): 1.02 (inactive)
- fold change of Putrescine concentration [9]: 0.954 (inactive)
- fold change of Cadaverine concentration (Escherichia coli IAI1 [10]): 1.46 (active)
- fold change of Cadaverine concentration [11]: 1.01 (inactive)
- fold change of 2-Phenylethylamine concentration [12]: 1.03 (inactive)

SMILES: CC[N+](C)(CC)CCOC(=O)C1c2ccccc2Oc2ccccc21 [Methantheline bromide] (20 µM)
- growth [1]: 0.956
- growth (Escherichia coli IAI1 [2]): 1.01
- growth [3]: 0.979
- growth [4]: 0.897
- fold change of Histamine concentration [5]: 1.05 (inactive)
- fold change of Tryptamine concentration [6]: 0.999 (inactive)
- fold change of Tryptamine concentration [7]: 1.01 (inactive)
- fold change of Putrescine concentration (Escherichia coli IAI1 [8]): 1.04 (inactive)
- fold change of Putrescine concentration [9]: 1.01 (inactive)
- fold change of Cadaverine concentration (Escherichia coli IAI1 [10]): 1.02 (inactive)
- fold change of Cadaverine concentration [11]: 0.984 (inactive)
- fold change of 2-Phenylethylamine concentration [12]: 1.05 (inactive)

SMILES: Clc1ccc(CSC(Cn2ccnc2)c2ccc(Cl)cc2Cl)cc1 (centres undefined) [Sulconazole nitrate] (20 µM)
- growth [1]: 0.862
- growth (Escherichia coli IAI1 [2]): 1.05
- growth [3]: 0.995
- growth [4]: 0.423
- fold change of Histamine concentration [5]: 0.872 (inactive)
- fold change of Tryptamine concentration [6]: 1 (inactive)
- fold change of Tryptamine concentration [7]: 0.434 (active)
- fold change of Putrescine concentration (Escherichia coli IAI1 [8]): 0.922 (inactive)
- fold change of Putrescine concentration [9]: 0.96 (inactive)
- fold change of Cadaverine concentration (Escherichia coli IAI1 [10]): 0.499 (inactive)
- fold change of Cadaverine concentration [11]: 1.01 (inactive)
- fold change of 2-Phenylethylamine concentration [12]: 0.667 (active)

SMILES: CCc1cc(C(N)=S)ccn1 [Ethionamide] (20 µM)
- growth [1]: 1.09
- growth (Escherichia coli IAI1 [2]): 1.05
- growth [3]: 1.03
- growth [4]: 0.995
- fold change of Histamine concentration [5]: 0.962 (inactive)
- fold change of Tryptamine concentration [6]: 1 (inactive)
- fold change of Tryptamine concentration [7]: 1.02 (inactive)
- fold change of Putrescine concentration (Escherichia coli IAI1 [8]): 1.05 (inactive)
- fold change of Putrescine concentration [9]: 1 (inactive)
- fold change of Cadaverine concentration (Escherichia coli IAI1 [10]): 1 (inactive)
- fold change of Cadaverine concentration [11]: 1.02 (inactive)
- fold change of 2-Phenylethylamine concentration [12]: 1.01 (inactive)

SMILES: CN(C(=O)CN(CCO)CC(=O)N(C)C(C)(C)Cc1ccccc1)C(C)(C)Cc1ccccc1 [Oxethazaine] (20 µM)
- growth [1]: 1.23
- growth (Escherichia coli IAI1 [2]): 1.05
- growth [3]: 1
- growth [4]: 0.384
- fold change of Histamine concentration [5]: 0.971 (inactive)
- fold change of Tryptamine concentration [6]: 0.918 (inactive)
- fold change of Tryptamine concentration [7]: 0.602 (active)
- fold change of Putrescine concentration (Escherichia coli IAI1 [8]): 1.1 (inactive)
- fold change of Putrescine concentration [9]: 1 (inactive)
- fold change of Cadaverine concentration (Escherichia coli IAI1 [10]): 1.01 (inactive)
- fold change of Cadaverine concentration [11]: 0.988 (inactive)
- fold change of 2-Phenylethylamine concentration [12]: 0.728 (active)

SMILES: CCC1(C)CC(=O)NC1=O (centres undefined) [Ethosuximide] (20 µM)
- growth [1]: 0.953
- growth (Escherichia coli IAI1 [2]): 1
- growth [3]: 1.07
- growth [4]: 0.928
- fold change of Histamine concentration [5]: 0.991 (inactive)
- fold change of Tryptamine concentration [6]: 1.07 (inactive)
- fold change of Tryptamine concentration [7]: 0.992 (inactive)
- fold change of Putrescine concentration (Escherichia coli IAI1 [8]): 1 (inactive)
- fold change of Putrescine concentration [9]: 0.995 (inactive)
- fold change of Cadaverine concentration (Escherichia coli IAI1 [10]): 0.995 (inactive)
- fold change of Cadaverine concentration [11]: 1.03 (inactive)
- fold change of 2-Phenylethylamine concentration [12]: 1.02 (inactive)

SMILES: NC(=O)c1ncn([C@@H]2O[C@H](CO)[C@@H](O)[C@H]2O)n1 [Ribavirin] (20 µM)
- growth [1]: 1.13
- growth (Escherichia coli IAI1 [2]): 0.988
- growth [3]: 0.979
- growth [4]: 0.942
- fold change of Histamine concentration [5]: 0.947 (inactive)
- fold change of Tryptamine concentration [6]: 1.01 (inactive)
- fold change of Tryptamine concentration [7]: 0.994 (inactive)
- fold change of Putrescine concentration (Escherichia coli IAI1 [8]): 0.781 (inactive)
- fold change of Putrescine concentration [9]: 0.973 (inactive)
- fold change of Cadaverine concentration (Escherichia coli IAI1 [10]): 1.09 (inactive)
- fold change of Cadaverine concentration [11]: 1.01 (inactive)
- fold change of 2-Phenylethylamine concentration [12]: 0.967 (inactive)

SMILES: CC1(C)S[C@@H]2[C@H](NC(=O)C(C(=O)O)c3ccccc3)C(=O)N2[C@H]1C(=O)O (some centres undefined) [Carbenicillin disodium salt] (20 µM)
- growth [1]: 0
- growth (Escherichia coli IAI1 [2]): 1.19
- growth [3]: 1.05
- growth [4]: 0.00334
- fold change of Histamine concentration [5]: 1.02 (inactive)
- fold change of Tryptamine concentration [6]: 0.0162 (active)
- fold change of Tryptamine concentration [7]: 0.0824 (active)
- fold change of Putrescine concentration (Escherichia coli IAI1 [8]): 0.927 (inactive)
- fold change of Putrescine concentration [9]: 0.986 (inactive)
- fold change of Cadaverine concentration (Escherichia coli IAI1 [10]): 1.79 (active)
- fold change of Cadaverine concentration [11]: 1.05 (inactive)
- fold change of 2-Phenylethylamine concentration [12]: 0.0579 (active)

SMILES: NCCCCCC(=O)O [Aminocaproic acid] (20 µM)
- growth [1]: 0.927
- growth (Escherichia coli IAI1 [2]): 1.04
- growth [3]: 1.04
- growth [4]: 1.06
- fold change of Histamine concentration [5]: 0.969 (inactive)
- fold change of Tryptamine concentration [6]: 1.08 (inactive)
- fold change of Tryptamine concentration [7]: 1.04 (inactive)
- fold change of Putrescine concentration (Escherichia coli IAI1 [8]): 1.11 (inactive)
- fold change of Putrescine concentration [9]: 0.996 (inactive)
- fold change of Cadaverine concentration (Escherichia coli IAI1 [10]): 0.983 (inactive)
- fold change of Cadaverine concentration [11]: 1.02 (inactive)
- fold change of 2-Phenylethylamine concentration [12]: 1.09 (inactive)

SMILES: Cc1ccccc1N1C(=O)c2cc(S(N)(=O)=O)c(Cl)cc2NC1C (centres undefined) [Metolazone] (20 µM)
- growth [1]: 1.14
- growth (Escherichia coli IAI1 [2]): 0.984
- growth [3]: 1.02
- growth [4]: 1.07
- fold change of Histamine concentration [5]: 1.04 (inactive)
- fold change of Tryptamine concentration [6]: 0.993 (inactive)
- fold change of Tryptamine concentration [7]: 1.03 (inactive)
- fold change of Putrescine concentration (Escherichia coli IAI1 [8]): 1.02 (inactive)
- fold change of Putrescine concentration [9]: 0.995 (inactive)
- fold change of Cadaverine concentration (Escherichia coli IAI1 [10]): 0.977 (inactive)
- fold change of Cadaverine concentration [11]: 0.993 (inactive)
- fold change of 2-Phenylethylamine concentration [12]: 1.04 (inactive)

SMILES: Nc1nc(NC2CC2)c2ncn([C@H]3C=C[C@@H](CO)C3)c2n1 [Abacavir sulfate] (20 µM)
- growth [1]: 1.25
- growth (Escherichia coli IAI1 [2]): 1.05
- growth [3]: 1.02
- growth [4]: 1.02
- fold change of Histamine concentration [5]: 1.04 (inactive)
- fold change of Tryptamine concentration [6]: 0.969 (inactive)
- fold change of Tryptamine concentration [7]: 0.953 (inactive)
- fold change of Putrescine concentration (Escherichia coli IAI1 [8]): 1.03 (inactive)
- fold change of Putrescine concentration [9]: 1.04 (inactive)
- fold change of Cadaverine concentration (Escherichia coli IAI1 [10]): 0.969 (inactive)
- fold change of Cadaverine concentration [11]: 0.992 (inactive)
- fold change of 2-Phenylethylamine concentration [12]: 0.935 (inactive)

SMILES: CC1(C)S[C@@H]2[C@H](NC(=O)[C@H](N)c3ccc(O)cc3)C(=O)N2[C@H]1C(=O)O [Amoxicillin] (20 µM)
- growth [1]: 0
- growth (Escherichia coli IAI1 [2]): 0.796
- growth [3]: 0.828
- growth [4]: 0.198
- fold change of Histamine concentration [5]: 1.1 (inactive)
- fold change of Tryptamine concentration [6]: 0.0237 (active)
- fold change of Tryptamine concentration [7]: 0.0355 (active)
- fold change of Putrescine concentration (Escherichia coli IAI1 [8]): 3.1 (active)
- fold change of Putrescine concentration [9]: 1.05 (inactive)
- fold change of Cadaverine concentration (Escherichia coli IAI1 [10]): 1.41 (inactive)
- fold change of Cadaverine concentration [11]: 1.06 (inactive)
- fold change of 2-Phenylethylamine concentration [12]: 0.0375 (active)

Reference: the supplement of paper PMC12494721
